Sampled rows, rich in hits. Any-hit rate of the full collection: about 9.2%.
ELG1 genotox: inducers of genotoxicity in HEK293T ELG1-luciferase cells; HEK293T ELG1-luciferase reporter, luminescence, 16 h; Potency, µM (top dose mostly 46 µM), for inactives: top-dose activity change, positive = activation, usual class: activators; AID 504466; actives 1.3% (n = 330,000); further: % of control where 0% means no effect; nearly all actives have a fitted effect of over 60% in size
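ELG1-luciferase HEK293T cells, 2,000/well; compound pinned in; 16 hr, 37 °C, 5% CO2; ONE-Glo, 30 min RT; luminescence on CCD imager.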
ELG1 repair inh: inhibitors of ELG1-dependent DNA repair in HEK293T cells | HEK293T ELG1-luciferase reporter, luminescence, 16 h; DNA damage induced by 5-fluorouridine | Potency, µM (top dose mostly 46.1 µM), inactives show at the highest dose activity change, negative = inhibition, most hits filed as inhibitors | AID 504467 | actives 2.3% (n = 330,000); further: on the % scale 0 is the no-effect control and ±100 the full control effect; nearly all actives have a fitted effect of over 55% in size
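Reporter activity after DNA damage by 5-fluorouridine is monitored. Compound-treated cells incubate 16 hr at 37 °C, then ONE-Glo is added for 30 min before luminescence reading.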
FLuc counter: counter-screen for miR-21 project: firefly luciferase inhibitors or activators | P08659 | purified FLuc, Km substrates, luminescence inhibition | Potency, µM (titrated, usually from 57.5 µM), for the others: at the highest dose activity change, negative = inhibition, hits mostly inhibitors | actives 6.9% (n = 360,000);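 further: plate controls were vehicle for no effect and reference inhibitor for full effect; nearly all actives have a fitted effect of over 55% in size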
Target sequence (P08659 whole entry, looked up): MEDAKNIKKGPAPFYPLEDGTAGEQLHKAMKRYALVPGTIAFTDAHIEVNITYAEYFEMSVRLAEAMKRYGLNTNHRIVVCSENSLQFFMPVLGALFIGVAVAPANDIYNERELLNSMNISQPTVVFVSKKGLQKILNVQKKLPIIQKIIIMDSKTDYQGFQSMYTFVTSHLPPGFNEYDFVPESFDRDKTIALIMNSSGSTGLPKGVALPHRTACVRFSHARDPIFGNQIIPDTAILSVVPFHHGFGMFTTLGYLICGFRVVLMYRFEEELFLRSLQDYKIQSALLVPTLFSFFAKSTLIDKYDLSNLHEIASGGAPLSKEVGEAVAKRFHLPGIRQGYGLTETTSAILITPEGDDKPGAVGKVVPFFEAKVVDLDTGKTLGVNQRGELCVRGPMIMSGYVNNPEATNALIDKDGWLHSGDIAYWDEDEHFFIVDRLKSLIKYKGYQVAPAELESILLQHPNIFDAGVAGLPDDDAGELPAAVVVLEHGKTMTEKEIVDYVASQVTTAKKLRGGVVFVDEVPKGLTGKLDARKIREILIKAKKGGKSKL
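Biochemical qHTS of compounds, final roughly 60 µM downward over six points, against 10 nM purified firefly luciferase using Km concentrations of substrates (10 uM D-luciferin, 10 uM ATP) in Tris acetate pH 7.5 buffer; luminescence output.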
Rab9 promoter act: activates the Rab9 promoter; Potency, µM (top dose mostly 9.22 µM), inactives show at the highest dose activation, negative = inhibition, most hits filed as activators; actives 2.8% (n = 320,000); Huh7 Rab9 promoter-luciferase reporter, luminescence, 24 h; further: % of control where 0% means no effect; nearly all actives have a fitted effect of over 60% in size
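Stable Rab9-luc Huh7, 1500 cells/well, 2 h settle; cmpd in DMSO, 24 h, 37 °C/5% CO2; luciferase reagent 10 min RT; luminescence.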
SMN2 splice enh: enhancers of SMN2 splice variant expression; AID 1458; Potency, µM (series often up to 46.1 µM), for the others: top-dose activity change, positive = activation, actives largely listed as activators; actives 2.8% (n = 210,000); HEK293 SMN2-luciferase splicing reporter, luminescence, 30-36 h; further: % of control where 0% means no effect; nearly all actives have a fitted effect of over 55% in size
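HEK293 cells carry an SMN2 […]–luciferase reporter in which exon 7 inclusion puts luciferase in frame. Cells were plated 10-12 h before compound addition, then incubated 30-36 h at 37C. ONE-Glo luminescence was read; sodium butyrate at 4.5 mM final served as control.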
NPC1 promoter act: activates the NPC1 promoter; Huh7 NPC1 promoter luciferase reporter, 24 h; Potency, µM (highest dose often 9.22 µM), for the others: at the top dose activation, hits mostly activators; actives 2.4% (n = 320,000); AID 485313; further: % of control where 0% means no effect; nearly all actives have a fitted effect of over 60% in size
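Cells: Huh7 expressing luciferase under the NPC1 promoter, 1500/well. Seeded 2 h, compound added, incubated 24 h at 37 °C. Luciferase reagent, 10 min ambient, then luminescence.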
Active calls of the source: *; ? = inconclusive; · = not tested or not shown. The call rests on the fitted dose curve; in most records, active means well fitted curve in the direction sought with a large enough effect; inconclusive means small, poorly fitted or top-dose-only effect, or another doubt; inactive means no such curve, though single readings can be large; an effect the other way counts as inactive or inconclusive. Potency means the concentration at half of the fitted maximal effect.

SMILES	ELG1 genotox	ELG1 repair inh	FLuc counter	Rab9 promoter act	SMN2 splice enh	NPC1 promoter act
COC(=O)Cc1c(C)c2ccc3c(c2oc1=O)CN(Cc1ccccc1OC)CO3	·	·	-1%	·	8%	·
CC(=O)c1ccc(NC(=O)COC(=O)Cn2cnc3ccccc32)cc1	3%	?	·	·	·	·
O=C(CCSCc1ccccc1)Nc1ccc2c(c1)OCCO2	7%	?	9.5µM*	10%	·	-2%
Cc1ccc(C(=O)NCCc2csc(-c3cccnc3)n2)cc1	?	?	5.4µM*	?	?	20%
C=CCC1(C(=O)NCCO)CCN(C(=O)OC(C)(C)C)CC1	0%	1%	2%	-1%	·	-4%
CCc1ccc(CN2C(=O)c3ccccc3C2C(=O)NCCc2ccc(OC)c(OC)c2)cc1 (stereo not given)	·	·	0%	·	·	·
CCSc1nnc(NC(=O)c2cccc3ccccc23)s1	1%	16%	-2%	-3%	3%	-1%
Cc1ccc(-n2ncc3c(N(C)Cc4ccccc4)ncnc32)cc1	·	·	0.67µM*	·	·	·
CN1c2ccccc2-c2nc(SCC(=O)Nc3ccccc3)ncc2S1(=O)=O	·	·	-10%	·	·	·
CCOC(=O)c1sc2nc(CC(=O)OC)nc(N3CCN(c4ccccn4)CC3)c2c1C	3%	9.2µM*	-2%	-2%	-12%	-7%
COc1cc(OC)cc(-c2ncc3ccccn23)c1	4%	-4%	17µM*	4%	-6%	1%
O=C(CSc1n[nH]c(-c2ccc(Br)cc2)n1)NC1CCCC1	0%	?	·	·	·	·
Oc1ccc(/C=N/Nc2cc(N3CCCC3)nc(N3CCCC3)n2)cc1	-7%	1%	-9%	1%	-34%	-1%
O=C(Nc1ccccc1)C1CCCCC1	0%	13%	-1%	-2%	·	-1%
CCn1cc(C(=O)O)c(=O)c2cc(F)c(N3CCN(C(=O)Nc4ccccc4)CC3)cc21	-36%	?	0%	2%	18µM*	-3%
Cc1ccc(Nc2ncnc3onc(C)c23)cc1Cl	·	·	1%	·	·	·
COc1ccc(CC(=O)N/N=C/c2ccc(-c3cccc(C(=O)O)c3)o2)cc1OC	15%	39%	?	1%	·	12%
Cc1cc2nc(-c3cccc(NC(=O)COc4ccc(C(C)C)cc4)c3)oc2cc1C	·	·	1.5µM*	·	12%	·
Cc1ccc2occ(-c3cc(-c4ccc(F)cc4)nc4c3COc3ccc(F)cc3-4)c(=O)c2c1	·	·	-2%	·	-3%	·
Cc1ccc(CS(=O)Cc2ccc(C(=O)NCc3ccc(OC(C)C)cc3)o2)cc1 (stereo not given)	-9%	7.3µM*	-4%	0%	·	-2%
N#C/C(=C\c1ccccc1Cl)C(=O)Nc1ccccn1	-1%	5%	19µM*	1%	·	2%
Cc1noc(C)c1C(=O)Nc1sc2c(c1C(N)=O)CCCCC2	-1%	?	?	-5%	3%	10%
COc1ccccc1/C=C/c1nc(C#N)c(N(C)C)o1	21µM*	?	7.6µM*	?	10µM*	?
O=C(NC1CC1)c1scc2c1OCCO2	-5%	16µM*	-1%	2%	-8%	0%
Nc1nn(-c2ccccc2)c(N)c1N=Nc1ccccc1	15µM*	?	3µM*	?	8.9µM*	?
SMILES	ELG1 genotox	ELG1 repair inh	FLuc counter	Rab9 promoter act	SMN2 splice enh	NPC1 promoter act
O=S(=O)(NCC(c1ccco1)N1CCN(c2ccc(F)cc2)CC1)c1cc(F)ccc1F (stereo not given)	·	·	-7%	·	·	·
Cc1cc(N/N=C/c2c[nH]c3ccccc23)c2ccccc2n1	1%	17%	-7%	2%	-7%	8%
CCOC(=O)c1ccc(NC(=O)c2ccc(=O)n(Cc3cccc(C)c3)c2)cc1	·	·	0%	·	·	·
Cc1ccc(CN2CCN(CC(C)C)C(CCO)C2)s1 (stereo not given)	?	?	17µM*	?	·	25%
CN1C(=O)/C(=C2\SC(N)=NC2=O)c2ccccc21	7%	-5%	2%	-3%	-24%	-4%
CC(=O)c1cc2c(=O)c3cc(C)ccc3oc2nc1C	10µM*	?	8.5µM*	3.5µM*	13µM*	?
Cc1ccc(-c2nc(CSCC(=O)N3CCN(c4ccccn4)CC3)c(C)o2)cc1	-8%	10µM*	6%	0%	-95%	0%
COC(=O)c1c(-c2ccc(OC)cc2)sc2cc3c(cc12)OCO3	?	?	9.5µM*	1%	·	?
O=[N+]([O-])c1ccc(O)c(Nc2ncnc3ccc(Br)cc23)c1	-12%	13µM*	?	-2%	·	1%
Cc1ccc(CN2CCN(CCC(C)C)C(CCO)C2)s1 (stereo not given)	2%	10%	-1%	-3%	·	-3%
COc1cc(NC(=O)c2cc3nc(C)cc(C)n3n2)c(OC)cc1Cl	?	?	3µM*	1.3µM*	11µM*	2.5µM*
CC(=O)Nc1ccc(S(=O)(=O)Nc2cccc(-c3csc(C)n3)c2)cc1	-5%	?	-8%	-10%	·	-6%
CCOc1ccc(CCNC(=O)c2ccc3[nH]c(C)c(C)c3c2)cc1	·	·	-19%	·	·	·
CCCCOc1ccc(-c2nc(SCC(N)=O)n[nH]2)cc1	12%	?	11µM*	25%	10%	?
CCOc1ccc(-c2nnc(SCC(=O)N3CCOCC3)o2)cc1	?	?	11µM*	2.2µM*	?	?
CC(C)(C)NC(=O)NC(=O)COc1ccccc1C#N	1.3µM*	?	8.5µM*	1.6µM*	?	4µM*
COc1cc(-c2c(-c3ccsc3)sc3ccccc23)cc(OC)c1OC	-1%	27%	0%	-2%	·	1%
COc1ccc(NC(=O)C2CCN(c3nc(C)cc(C)n3)CC2)cc1	-1%	-14%	-2%	-9%	-1%	-5%
C=CCn1c(C)cc(C(=O)COc2ccc(N(C)S(=O)(=O)c3ccc(NC(C)=O)cc3)cc2)c1C	-6%	?	·	·	·	·
Clc1cccc(CSc2nnc(C3CCNCC3)o2)c1	·	·	-6%	·	·	·
Cc1ccc(CNC(=O)c2nc(SCc3ccc(F)cc3)ncc2Cl)cc1	·	·	-7%	·	3%	·
C=CCn1c(SCC(=O)N2CCOCC2)nc2sc3c(c2c1=O)CCCC3	-11%	18µM*	5%	-8%	11%	-1%

Source: PubChem BioAssay (National Center for Advancing Translational Sciences (NCATS))
